Compound activity from PubChem.
BAZ2B inh – qHTS Assay for Inhibitors of BAZ2B; 360,000 compounds, 4.4% hits; Bromodomain adjacent to zinc finger domain protein 2B (Homo sapiens), Q9UIF8; AlphaScreen BAZ2B-H3K14Ac peptide displacement; AID 504333, 2011; Potency, µM (doses to about 114 µM), most hits filed as inhibitors; also: nearly all actives have a fitted effect of over 60% in size
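AlphaScreen luminescence quantifies BAZ2B engagement of H3K14Ac peptide; the protein and biotinylated peptide are both at 50 nM final, buffer PBS pH 7.4 with 0.01% Tween-20, all steps at room temperature.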
PLK1 PBD block – qHTS for Inhibitors of PLK1-PDB (polo-like kinase 1 - polo-box domain): Primary Screen | Serine/threonine-protein kinase PLK1 (Homo sapiens), P53350 | Potency, µM, usual class: inhibitors | 360,000 compounds, 2.8% hits | Plk1 PBD binding of FITC phosphopeptide, fluorescence polarization | AID 720504, 2013; also: series mostly up to about 57 µM; nearly all actives have a fitted effect of over 65% in size
Target sequence (P53350 whole entry, looked up, the tested form may be a part): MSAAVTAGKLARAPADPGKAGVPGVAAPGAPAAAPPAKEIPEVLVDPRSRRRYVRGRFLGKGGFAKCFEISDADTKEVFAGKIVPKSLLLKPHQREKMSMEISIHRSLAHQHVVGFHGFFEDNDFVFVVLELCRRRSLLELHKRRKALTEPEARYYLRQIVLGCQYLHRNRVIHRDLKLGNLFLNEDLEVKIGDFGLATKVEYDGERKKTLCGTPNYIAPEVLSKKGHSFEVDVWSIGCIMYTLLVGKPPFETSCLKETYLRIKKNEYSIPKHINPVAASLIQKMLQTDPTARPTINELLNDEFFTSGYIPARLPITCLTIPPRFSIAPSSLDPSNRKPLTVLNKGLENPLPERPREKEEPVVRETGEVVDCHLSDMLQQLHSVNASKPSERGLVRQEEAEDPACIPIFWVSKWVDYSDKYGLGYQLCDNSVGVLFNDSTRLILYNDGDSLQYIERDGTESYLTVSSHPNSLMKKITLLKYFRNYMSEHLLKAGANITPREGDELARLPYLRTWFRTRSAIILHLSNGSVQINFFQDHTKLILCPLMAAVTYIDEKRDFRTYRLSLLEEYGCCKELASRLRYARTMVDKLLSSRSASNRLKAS
JMJD2A Tudor – qHTS Assay for Inhibitors of JMJD2A-Tudor Domain; Lysine-specific demethylase 4A (Homo sapiens), O75164; Potency, µM (series often up to 114 µM), actives largely listed as inhibitors; 390,000 compounds, 4.4% hits; AlphaScreen JMJD2A-Tudor / H3K4me3 peptide binding; AID 504339, 2011; also: nearly all actives have a fitted effect of over 50% in size
G9a inh – qHTS Assay for Inhibitors of Histone Lysine Methyltransferase G9a; G9a H3K9 monomethylation, AlphaScreen, 2 h; Potency, µM (top dose mostly 102 µM), usual class: inhibitors; 350,000 compounds, 8.8% hits; AID 504332, 2011; also: nearly all actives have a fitted effect of over 75% in size
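Chemiluminescent proximity detection of H3K9 monomethylation, read after 10 min bead incubation in the dark. Reaction: 20 nM G9a, 500 nM biotin-H3K9 peptide, 20 uM SAM cofactor, 2 h, room temperature, following 15 min enzyme-compound preincubation.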
HP1b chromo inh – HTS for Inhibitors of HP1-beta Chromodomain Interactions with Methylated Histone Tails; Chromobox protein homolog 1 (Homo sapiens), P83916; AlphaScreen HP1-beta / biotin-H3K9me3 peptide binding; Potency, µM (highest dose often 114 µM), most hits filed as inhibitors; 390,000 compounds, 0.56% hits; also: nearly all actives have a fitted effect of over 70% in size
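Compound inhibition of the preformed complex between 50 nM HP1-beta and 50 nM biotinylated H3K9me3 peptide was read by AlphaScreen. Buffer was PBS pH 7.4 with 0.01% Tween-20. Incubations ran 30 min at room temperature, with 10 ug/mL donor/acceptor beads.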
Sfp inh – qHTS Assay for Inhibitors of Bacillus subtilis Sfp phosphopantetheinyl transferase (PPTase); 310,000 compounds, 3.5% hits; AID 1490, 2009; 4'-phosphopantetheinyl transferase ffp (Bacillus subtilis), Q9F4F7; Potency, µM, actives largely listed as inhibitors; Biochemical Sfp PPTase activity, qHTS;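 also: the enzyme is Sfp with the accession as filed and its product quenches rhodamine fluorescence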
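Step 1, compound plus 15 nM Sfp-PPTase, 15 min, room temperature. Step 2, add rhodamine-CoA (5 uM) and BHQ-2-YbbR (12.5 uM). Step 3, read 525/598 nm fluorescence at 0 and 30 min.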
Each line names hits and unclear results; the compound was inactive in the other large screens. An excerpt weighted towards active compounds, which were near 12% of everything screened. Calls follow the shape of the dose curve; as a rule, active = well fitted curve in the direction sought with a large enough effect; inconclusive = small, poorly fitted or top-dose-only effect, or another doubt; inactive = no such curve, though single readings can be large; an effect the other way counts as inactive or inconclusive.

COc1ccc(CCNC2CC(=O)N(CCc3ccccc3)C2=O)cc1OC (stereo unspecified)	G9a inh inconclusive
CC(=O)c1c(O)cc(=O)n(-c2ccccc2)c1-c1ccc(Cl)cc1	none
COC(=O)c1ccccc1NC(=S)NC(NC(=O)c1ccco1)C(Cl)(Cl)Cl (stereo unspecified)	G9a inh 2.24µM
O=C1C2C(C(=O)N1CCc1ccccc1)C1C=CC2C12CC2 (stereo unspecified)	none
CCOC(=O)C1=C(CS(=O)(=O)c2ccc(F)cc2)NC(=O)NC1c1ccc(OCC)c(OC)c1 (stereo unspecified)	none (no result: PLK1 PBD block, Sfp inh)
Clc1cc(Cl)c2nc(N3CCCC3)sc2c1	none (no result: BAZ2B inh, G9a inh, Sfp inh)
C#CCOCCOCCOCCNc1nc(N2CCN(C(=O)C(Cc3ccc(O)cc3)n3cc(C(N)CC(C)C)nn3)CC2)nc(N2CCN(C(=O)C(Cc3cc4ccccc4[nH]3)n3cc(C(N)Cc4ccc(O)cc4)nn3)CC2)n1 (stereo unspecified)	BAZ2B inh 35µM (no result: PLK1 PBD block, JMJD2A Tudor, HP1b chromo inh)
CCCCNC(=S)NCc1ccc2[nH]c(C)cc2c1	BAZ2B inh inconclusive, JMJD2A Tudor inconclusive, G9a inh inconclusive
CCOc1ccc(C(=O)NCC2CCN(CC3CCCCC3)CC2)cc1	none (no result: G9a inh)
Cc1ccc(-c2csc(NC(=S)NC(=O)c3cccs3)n2)cc1	none
O=C(COC(=O)C1CCN(c2ccc(C(F)(F)F)cn2)CC1)Nc1ccc(Cl)cc1	none (no result: Sfp inh)
O=S(=O)(c1ccc(Br)cc1)N1CCN(Cc2ccco2)CC1	none (no result: G9a inh)
CC1CCN(C(c2ccc(N(C)C)cc2)c2nnnn2Cc2ccccc2)CC1 (stereo unspecified)	BAZ2B inh 18µM, JMJD2A Tudor 50µM, G9a inh 16µM, HP1b chromo inh inconclusive
Cc1cc(CNC(=O)c2ccc3c(c2)OCO3)c2ccccc2n1	G9a inh 35µM
COC(=O)c1cc(N2CCN(C)CC2)nc2ccccc12	BAZ2B inh inconclusive, G9a inh 11µM
COc1ccc(CN2CCNC(=O)C2CC(=O)NCc2cccc(C)n2)c(OC)c1 (stereo unspecified)	BAZ2B inh inconclusive
CC(=O)N1CCN(CC(O)COc2ccc(Br)cc2)CC1 (stereo unspecified)	BAZ2B inh 56.2µM, JMJD2A Tudor 17.8µM, G9a inh 8.91µM, HP1b chromo inh inconclusive
O=C(NCCCc1nc2ccccc2n1Cc1ccccc1Cl)C1CCCCC1	none (no result: PLK1 PBD block, Sfp inh)
Cc1cccc(N(C(=O)c2snc(C(N)=O)c2N)C(C(=O)NCC2CCCO2)c2ccc(N(C)C)cc2)c1 (stereo unspecified)	none
CCCC(c1nnnn1Cc1ccco1)N1CCN(C2CCCC2)CC1 (stereo unspecified)	BAZ2B inh inconclusive, JMJD2A Tudor inconclusive, G9a inh 50µM
CCc1ccc(OCc2n[nH]c(=S)n2Cc2ccccc2)cc1	JMJD2A Tudor inconclusive
CCOc1ccccc1OCCOCCN1CCN(Cc2ccccc2)CC1	BAZ2B inh 17.8µM, JMJD2A Tudor 0.794µM, HP1b chromo inh inconclusive, Sfp inh 79.4µM (no result: G9a inh)
Cc1nc(NC(=O)c2ccccc2)sc1-c1csc(NCc2ccccc2)n1	BAZ2B inh inconclusive, JMJD2A Tudor inconclusive, G9a inh 40µM
CCC1(c2ccc(F)cc2)NC(=O)N(CC(=O)N2CCN(S(=O)(=O)c3ccc(C)cc3)CC2)C1=O (stereo unspecified)	none (no result: Sfp inh)
CCc1ccc(OCc2n[nH]c(=S)n2C(C)CCCC(C)C)cc1 (stereo unspecified)	none
Cc1cccc(-c2nc(S(=O)(=O)c3ccccc3)c(N3CCOCC3)o2)c1	G9a inh inconclusive
Cc1ccc(NC(=O)CN2CCC(NC(=O)c3ccccc3F)CC2)cc1C	PLK1 PBD block inconclusive
O=C1NN(c2cccc(Br)c2)C(=O)/C1=C\c1ccc(N2CCOCC2)cc1	BAZ2B inh inconclusive, PLK1 PBD block inconclusive, JMJD2A Tudor inconclusive, G9a inh 79.4µM
O=C(NNC(=O)c1ccc(F)cc1)C(=O)N1CCCCC1	JMJD2A Tudor 25µM, G9a inh inconclusive
CCC(=O)NCCC1CCc2ccc3c(c21)CCO3 (stereo unspecified)	none (no result: BAZ2B inh, PLK1 PBD block, JMJD2A Tudor, HP1b chromo inh)
CC(/C=N/Nc1nnc(C)c(=O)[nH]1)=C\c1ccccc1	G9a inh 10µM, Sfp inh inconclusive
Cc1ccc(/C=N\NC(=O)CCc2n[nH]c(=O)[nH]c2=O)o1	PLK1 PBD block 17µM, JMJD2A Tudor 16µM, Sfp inh inconclusive
O=S(=O)(c1ccccc1)C(Br)S(=O)(=O)c1ccccc1	none (no result: BAZ2B inh, JMJD2A Tudor, G9a inh, HP1b chromo inh, Sfp inh)
CCOC(=O)C1=C(Cc2ccc(Cl)cc2)C(=O)c2ccccc2C1=O	BAZ2B inh 22µM, PLK1 PBD block 4.7µM, JMJD2A Tudor 35µM, G9a inh 2.5µM, HP1b chromo inh 20µM, Sfp inh 3.5µM
N#Cc1nc(COc2ccc(Br)cc2)oc1N1CCCC1	BAZ2B inh 25µM, JMJD2A Tudor inconclusive, G9a inh inconclusive, HP1b chromo inh inconclusive
O=C(CCCN1C(=O)/C(=C\c2ccccc2)SC1=S)Nc1ccc(O)cc1C(=O)O	BAZ2B inh 35µM (no result: G9a inh)
O=C(Cc1ccc(Cl)cc1)Nc1cccc(S(=O)(=O)N2CCCCC2)c1	none (no result: Sfp inh)
